Mcl1-Noxa inh – disrupts binding of human Mcl-1 to Noxa peptide | AID 1022 | actives 1.5% (n = 220,000) | inhibition, % at 21.7 µM | TR-FRET Mcl-1/Noxa peptide binding, 2 h | Q07820;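 active = compounds that cut the protein-peptide binding signal by more than 50% relative to plate controls in a single-dose test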;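 also: His-tagged Mcl-1 with rhodamine Noxa BH3 peptide and terbium anti-His antibody; 0% = Mcl-1 plus Noxa peptide wells and 100% = peptide-only wells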
Mcl1 Bid PPI – disrupts binding of human Mcl-1 to Bid peptide | Q07820 | TR-FRET Mcl-1/Bid-Dy647 peptide binding, 1536-well | inhibition, % at 21.7 µM | actives 0.97% (n = 220,000) | AID 1021;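 active = compounds that cut the binding signal by more than half at the single screening dose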;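 also: His-tagged Mcl-1 with europium anti-His antibody binding Bid BH3 peptide; 0% = Mcl-1 plus peptide wells and 100% = peptide-only wells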
p47phox inh – inhibitors of human p47phox binding. p47phox/p22phox peptide binding, fluorescence polarization, 2 h. inhibition, % at 24.7 µM. P14598. actives 0.53% (n = 220,000);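 active = inhibition above about 30%, limit read from the data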;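 also: 0% = p47phox with labelled peptide and 100% = labelled peptide alone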
Target sequence (P14598 whole entry, looked up): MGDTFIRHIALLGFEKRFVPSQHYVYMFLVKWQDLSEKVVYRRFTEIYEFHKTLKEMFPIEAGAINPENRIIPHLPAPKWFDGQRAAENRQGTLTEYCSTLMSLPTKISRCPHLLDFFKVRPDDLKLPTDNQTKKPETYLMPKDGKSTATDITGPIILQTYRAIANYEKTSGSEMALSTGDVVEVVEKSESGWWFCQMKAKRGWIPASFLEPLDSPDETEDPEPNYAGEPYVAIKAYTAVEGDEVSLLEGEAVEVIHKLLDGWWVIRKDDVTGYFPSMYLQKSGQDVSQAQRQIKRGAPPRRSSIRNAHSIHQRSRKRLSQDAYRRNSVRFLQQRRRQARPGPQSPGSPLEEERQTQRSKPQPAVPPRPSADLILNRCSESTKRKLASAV
14-3-3 Bad PPI – disrupts binding of bovine 14-3-3 zeta to phospho-Bad peptide; inhibition, % at 21.7 µM; AID 781; TR-FRET 14-3-3zeta/Dy647-pBad peptide displacement, 1 h; actives 0.71% (n = 220,000); P63103;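 active = inhibition above about 70%, limit read from the data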;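 also: 0% = full 14-3-3 plus peptide FRET controls and 100% = background without 14-3-3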
Target sequence (P63103 whole entry, looked up): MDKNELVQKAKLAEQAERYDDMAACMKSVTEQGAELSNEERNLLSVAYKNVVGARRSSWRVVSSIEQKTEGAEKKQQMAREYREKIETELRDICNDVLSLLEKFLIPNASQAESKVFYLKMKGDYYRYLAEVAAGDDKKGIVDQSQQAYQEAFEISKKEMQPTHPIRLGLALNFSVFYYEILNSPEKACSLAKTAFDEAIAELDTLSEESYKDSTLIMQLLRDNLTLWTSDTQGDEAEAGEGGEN
Bim-Mcl-1 – inhibitors of Bim-Mcl-1 interaction, human; Q07820; Bead-based flow cytometry, Bim peptide-Mcl-1 binding; inhibition, % at 10 µM; actives 0.1% (n = 190,000); in the data active = inhibition above about 40%;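 also: 0% = no compound tracer wells and 100% = peptide blocker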
An asterisk follows results filed as active; / = no result given; [ ] = remark or other dose. A selection: hits, their analogues and other compounds. The true share with any hit is near 3.2%.

SMILES | Mcl1-Noxa inh | Mcl1 Bid PPI | p47phox inh | 14-3-3 Bad PPI | Bim-Mcl-1
NS(=O)(=O)c1ccc(CCNC(=O)CCCOc2ccccc2)cc1 | 0 | -6 | -5 | -7 | 1
COC(=O)c1ccc(C2Nc3ccc(/C(C)=N/NC(=O)C(OC)c4ccccc4)cc3C3C=CCC32)cc1 (centres undefined) | / | / | / | / | 13
CC(=O)Nc1ccc(/C(C)=N/NS(=O)(=O)c2ccccc2)cc1 | 6 | -12 | -24 | 3 | -1
O=C(COC(=O)C1CSC2(c3ccc(F)cc3)CCC(=O)N12)NC(=O)NC1CCCC1 (centres undefined) | -3 | 7 | -11 | -7 | -2
COc1cc(/C=C/C(=O)OCC(=O)Nc2ccc3c(c2)OCCO3)ccc1OCC#N | -26 | -17 | -9 | -13 | 0
Cc1cccc(C(=O)N[C@H](C(=O)OCc2cc(=O)n3c(n2)sc2ccccc23)C(C)C)c1 | 69* | -27 | -64 | 8 | 12
Cc1ccc(CN(CC2CCCO2)C(=O)CN2C(=O)C(C(C)C)Oc3ccccc32)o1 (centres undefined) | -9 | -53 | -9 | -1 | 1
CCOC(=O)Cc1nn[nH]n1 | -5 | -17 | -2 | -6 | 0
Cc1ccc2nc(-c3ccc(NC(=S)NC4CC(C)(C)NC(C)(C)C4)cc3)sc2c1 | 40 | 28 | 22 | 93* | 0
COc1ccc(NC(=O)/C(C#N)=C/c2ccc(Sc3nncn3C)c([N+](=O)[O-])c2)cc1 | 33 | -27 | 6 | 26 | -2
CCN(CC)c1ccc(NC(=O)CSc2ccsc2[N+](=O)[O-])c(C)c1 | 66* | -86 | 4 | -11 | -4
COc1ccc(-c2cc(C(=O)Nc3ccc(O)cc3)c3ccccc3n2)cc1OC | 32 | 54* | -9 | 21 | /
COc1ccc2cc(C3CC(c4cccs4)=NN3C(C)=O)c(Cl)nc2c1 (centres undefined) | 15 | 54* | 8 | 9 | /
O=C(O)CCc1nc2ccccc2c(=O)[nH]1 | 12 | -8 | -6 | 3 | /
Fc1ccccc1Cc1noc(CN2CCC(OCc3cccnc3)CC2)n1 | 7 | -24 | 3 | -4 | -2
O=C(COc1ccccc1)NC(=S)Nc1ccc2c(c1)Cc1ccccc1-2 | 52* | -34 | -4 | -9 | 13
COc1ccc(NC(=O)c2sc3nc(-c4cccnc4)ccc3c2N)cc1 | 43 | 52* | 7 | 40 | /
C=CCOC(=O)Nc1ccc(Cl)cc1NC(=O)OCC=C | 6 | -5 | -7 | -7 | -6
Cc1ccc(NC(=O)/C(Cl)=C/c2ccccc2)cc1C | 14 | -9 | -4 | -7 | 6
COc1cc(/C=N/Nc2ccccc2[N+](=O)[O-])cc(OC)c1O | 58* | -13 | 3 | -10 | 2
O=C(O)CN1C(=O)NC2(CCOc3ccccc32)C1=O (centres undefined) | 6 | 4 | -7 | 2 | /
O=C1c2ccccc2C(Nc2ccc(F)c(Cl)c2)N1Cc1ccco1 (centres undefined) | 6 | 14 | -15 | -11 | -1
FC(F)(F)c1cccc(CN2CCCCCC2)c1 | 21 | 52* | -3 | 2 | 1
O=C(NC1CCCCC1)N1CCCC1 | 2 | 2 | 7 | 5 | 0
Cc1[nH]n(-c2ccccc2)c(=O)c1C=Nc1ccc(S(=O)(=O)Nc2nccs2)cc1 | 17 | -26 | -3 | -19 | 3
SMILES | Mcl1-Noxa inh | Mcl1 Bid PPI | p47phox inh | 14-3-3 Bad PPI | Bim-Mcl-1
CCn1c(-c2nn(-c3ccc(C)cc3)ccc2=O)n[nH]c1=S | 38 | -33 | -9 | 88* | 0
Cc1ccc(/C=C/C(=O)Nc2ccc(N(C)C)cc2)o1 | 95* | 10 | 1 | 3 | 2
Cc1cc(-c2ccccc2)n2ncnc2n1 | -15 | -6 | 0 | -4 | /
CS(=O)(=O)N1CCN(c2ccc(NC(=O)C(c3ccccc3)c3ccccc3)cc2)CC1 | 3 | -35 | -4 | 0 | -2
O=[N+]([O-])c1ccc(N/N=C\c2cccn2-c2ccccc2)nc1 | -6 | -88 | 38* | 0 | -4
O=C(O)c1ccc2c(c1)C1C=CCC1C(c1cc3c(cc1Br)OCO3)N2 (centres undefined) | 16 | -58 | -2 | 9 | -1
Cc1cc(C)cc(C(=O)NCC(=O)OCC(=O)N2c3ccccc3NC(=O)C2(C)C)c1 | 54* | -24 | 16 | 7 | 16
O=C(NCc1ccc(F)cc1)C1CCCN1C(=O)NCc1ccccc1 (centres undefined) | 52* | 2 | -8 | 4 | 1
COc1cc(C2C(C#N)=C(N)N(c3cccnc3)C3=C2C(=O)CCC3)ccc1O (centres undefined) | 11 | -56 | -25 | -6 | 2
COCCN(C(=O)CC1C(=O)NCCN1Cc1ccc(-c2ccccc2)cc1)C(C)C (centres undefined) | 10 | -6 | -3 | -5 | -4
CCc1ccc(NC(=O)c2ccnc(C(C)(C)C)c2)cc1 | -2 | 101* | -5 | -14 | 1
CCN(Cc1ccccc1)c1ccc(/C=N/N=C(N)N)cc1 | 10 | -57 | 47* | 12 | 0
O=C(NCCCl)Nc1cccnc1Cl | -12 | -33 | 2 | -11 | 1
COc1ccc(NC(C)=O)cc1NC(=O)c1ccc2ccccc2c1 | 16 | -28 | -8 | -7 | -3
O=C(CN1C(=O)/C(=C/c2cccc(Br)c2)SC1=S)Nc1cccnc1 | 52* | 6 | -60 | -2 | -2
CCOc1ccc(NC(=O)CN2CCC(n3cnc4cc(F)ccc43)CC2)cc1 | 21 | -33 | 1 | -9 | 1
COc1ccccc1NC(=O)c1cn(C)c(=O)c2cc(OC)c(OC)cc12 | 8 | 84* | 2 | -11 | -6
COC(=O)c1cc(-c2ccc(C)o2)nc2ccccc12 | 78* | 2 | 3 | 5 | 0
COc1cc(NCc2ccccc2O)c2ncccc2c1 | -4 | -16 | 4 | -2 | /
c1ccc(Cn2nnc3c(NCc4ccc5c(c4)OCO5)nc(C4CC4)nc32)cc1 | -26 | 52* | 12 | 64 | 3
NC(=S)N/N=C/c1coc2c(ccc3ccccc32)c1=O | -2 | 76* | -15 | 89*[fluorescence artefact?] | -4
CN1CCN(CCCNC(=O)Nc2cccc3ccccc23)CC1 | 17 | -3 | -7 | 11 | -5
CCN(CC)c1ccc(NC(=O)c2ccc3c(c2)c(C)c(C)n3C)cc1 | 77* | -4 | -75 | 21 | 0
Cc1ccc(Cn2ncc3c(N4CCN(c5ccccc5C)CC4)ncnc32)cc1 | -6 | -13 | 0 | -10 | 0
CCc1nnc(NC(=O)CSc2ncnc3c2oc2ccccc23)s1 | -117 | -68 | -2 | 73* | -1
CS(=O)(=O)N(CC(=O)N1CCCCC1)c1cccc(F)c1 | -16 | -4 | 3 | -15 | 0
c1cncc(-c2nc3ccccc3[nH]2)c1 | 20 | -37 | 1 | -1 | -2
COc1ccc(C(=O)NNC(=O)CN2CCC(n3nnc4cc(F)ccc43)CC2)cc1 | 4 | -26 | 10 | 8 | -7

Screening results (PubChem)
